Test results taken from PubChem BioAssay (Tox21).
Inconclusive results are not listed. Entries that show only a call come without a potency. Activity calls are given as the source filed them. Calls come from the whole dose curve; as a rule, active = well fitted inhibition curve with a large enough effect in the repeat runs; inconclusive = weak or mixed curves; inactive = flat fitted curve, though single readings scatter.

Molecular target: Voltage-gated inwardly rectifying potassium channel KCNH2 (Homo sapiens) (UniProt Q12809)
Sequence (Q12809 whole entry, looked up): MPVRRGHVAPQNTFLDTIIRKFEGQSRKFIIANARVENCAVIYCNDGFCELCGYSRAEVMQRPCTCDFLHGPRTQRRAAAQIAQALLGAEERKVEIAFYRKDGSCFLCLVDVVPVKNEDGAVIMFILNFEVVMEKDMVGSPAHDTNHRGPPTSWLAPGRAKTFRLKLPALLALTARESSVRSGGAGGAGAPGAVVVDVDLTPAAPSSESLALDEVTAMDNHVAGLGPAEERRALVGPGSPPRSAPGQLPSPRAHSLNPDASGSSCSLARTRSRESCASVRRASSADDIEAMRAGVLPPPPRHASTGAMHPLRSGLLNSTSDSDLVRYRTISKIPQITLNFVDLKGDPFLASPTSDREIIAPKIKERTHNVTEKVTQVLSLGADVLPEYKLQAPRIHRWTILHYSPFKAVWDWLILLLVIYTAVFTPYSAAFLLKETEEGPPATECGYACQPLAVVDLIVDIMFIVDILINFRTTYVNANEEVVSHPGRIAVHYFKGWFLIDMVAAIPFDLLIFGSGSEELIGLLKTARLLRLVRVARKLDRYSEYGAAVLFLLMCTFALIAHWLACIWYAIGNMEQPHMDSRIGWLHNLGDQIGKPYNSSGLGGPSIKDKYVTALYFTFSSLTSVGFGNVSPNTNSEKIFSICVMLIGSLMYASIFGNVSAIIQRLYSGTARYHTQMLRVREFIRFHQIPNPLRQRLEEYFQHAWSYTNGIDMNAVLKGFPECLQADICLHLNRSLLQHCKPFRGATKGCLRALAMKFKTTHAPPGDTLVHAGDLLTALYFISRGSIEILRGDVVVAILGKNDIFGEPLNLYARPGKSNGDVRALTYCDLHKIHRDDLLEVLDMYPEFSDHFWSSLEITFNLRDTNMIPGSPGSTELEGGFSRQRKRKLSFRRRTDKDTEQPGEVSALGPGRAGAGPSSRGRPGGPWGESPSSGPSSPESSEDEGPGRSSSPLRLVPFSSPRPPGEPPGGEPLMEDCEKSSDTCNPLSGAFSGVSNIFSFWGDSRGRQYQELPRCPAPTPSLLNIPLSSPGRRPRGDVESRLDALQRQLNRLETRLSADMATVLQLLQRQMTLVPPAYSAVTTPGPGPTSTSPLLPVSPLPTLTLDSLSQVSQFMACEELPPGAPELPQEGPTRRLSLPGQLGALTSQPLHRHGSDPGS
Assay: Human Ether-a-go-go-Related Gene (hERG) channel small molecule antagonists: fluorescence cell-based qHTS assay (AID 1671200); note: nearly all actives have a fitted effect of over 50% in size
Settings: hERG-U2OS cells, FluxOR thallium flux fluorescence; series mostly up to 76.8 µM
Text: National Center for Advancing Translational Sciences [NCATS]
U.S. Environmental Protection Agency [EPA]
National Institutes of Environmental Health Sciences [NIEHS]
National Toxicology Program [NTP]
U.S. Food and Drug Administration [FDA]
Mutations in the hERG channel cause Long QT (LQT) syndrome. LQT syndrome is a cardiac disorder which can cause ventricle arrhythmia and sudden death. Additionally, compounds which block the hERG channel can cause acquired LQT syndrome. Several FDA approved drugs have been removed from the market due to their hERG blocking activity. A cell-based hERG channel inhibition assay can be used to screen chemical compounds that inhibit hERG channel. This assay measures hERG channel activity using thallium ions as surrogate ions to measure potassium into the cells.
Tox21 Assay Protocol Summary:
hERG-U2OS cells were resuspended in culture medium and dispensed into 1536-well, black wall/clear-bottom plates at 1000cells/well/3uL using a Multidrop Combi dispenser (Thermo Fisher, Waltham, MA). After plates were incubated at 37 C overnight, 3 uL of Loading Buffer provided by FluxOR II Potassium Ion Channel Assay kit (Thermo, Carlsbad, CA) was added to each well. The assay plates were then incubated at room temperature in the dark for 1h. […] After the assay plates were incubated at room temperature for 10 min, 1 uL of Stimulus Buffer provided by FluxOR II Potassium Ion Channel Assay kit was added into each well and fluorescence intensity (480nm excitation/540nm emission) was continuously measured for 2 min at 1 second intervals using a Functional Drug Screening System (FDSS) 7000EX kinetic plate reader (Hamamatsu, Japan).
Potency is the fitted concentration of half-maximal effect.

Question: With `Nc1ccccc1S(=O)(=O)O` as the compound, how does the Potency read?
Answer: inactive

Question: For `CCN(Cc1ccncc1)C(=O)C(CO)c1ccccc1` (stereo not given), which Potency is on record?
Answer: inactive

Question: Which Potency does the source give for `N[C@H]1CN(c2c(F)cc3c(=O)c(C(=O)O)cn(C4C[C@H]4F)c3c2Cl)CC12CC2` (stereo not given in full) here?
Answer: inactive

Question: With `CC(C[N+](C)(C)C)OC(N)=O` (stereo not given) as the compound, how does the Potency read?
Answer: inactive

Question: `CC(=O)OCC(CCn1cnc2cnc(N)nc21)COC(C)=O` was tested. Which Potency did it give?
Answer: inactive

Question: `c1ccc([C@H]2CN3CCSC3=N2)cc1` was tested. Which Potency did it give?
Answer: inactive

Question: How did the Potency turn out when `CCCCCSCCCCC` was run?
Answer: inactive

Question: How did the Potency turn out when `Cc1cnc(NS(=O)(=O)c2ccc(N)cc2)nc1` was run?
Answer: inactive

Question: `COc1ccccc1OCC(O)CN1CCN(CC(=O)Nc2c(C)cccc2C)CC1` (stereo not given) was tested. Which Potency did it give?
Answer: inactive

Question: `CC(C)NCC(O)c1ccc(NS(C)(=O)=O)cc1` (stereo not given) was tested. Which Potency did it give?
Answer: 22.1 µM (active)

Question: For `c1cnc(N2CCN(Cc3ccc4c(c3)OCO4)CC2)nc1`, which Potency is on record?
Answer: inactive

Question: How did the Potency turn out when `COC(=O)CC(C)=O` was run?
Answer: inactive

Question: With `Cc1[nH]c(=O)c(C#N)cc1-c1ccc2nccn2c1` as the compound, how does the Potency read?
Answer: inactive

Question: How did the Potency turn out when `OC1CCCCC1c1ccccc1` (stereo not given) was run?
Answer: inactive

Question: How did the Potency turn out when `CCn1ccnc1CC1COc2ccccc2O1` (stereo not given) was run?
Answer: inactive

Question: How did the Potency turn out when `COCCCOCCCOC` was run?
Answer: inactive

Question: For `CC(C)OC(=O)c1ccccc1`, which Potency is on record?
Answer: inactive

Question: `C=COCC1CCC(CO)CC1` (stereo not given) was tested. Which Potency did it give?
Answer: inactive

Question: Which Potency does the source give for `CCSC(=O)N(CC(C)C)CC(C)C` here?
Answer: inactive

Question: For `CC(=O)c1ccccc1O`, which Potency is on record?
Answer: inactive

Question: `O=C(O)Cc1ccc(CCNS(=O)(=O)c2ccc(Cl)cc2)cc1` was tested. Which Potency did it give?
Answer: inactive

Question: Which Potency does the source give for `CCN(CC)CCNC(=O)c1cc(S(C)(=O)=O)ccc1OC` here?
Answer: inactive

Question: How did the Potency turn out when `CCN(CC)CCOCCOC(=O)C1(c2ccccc2)CCCC1` was run?
Answer: inactive

Question: Which Potency does the source give for `COC(=O)NN` here?
Answer: inactive

Question: How did the Potency turn out when `CCOC(=O)CCC(C)=O` was run?
Answer: inactive

Question: How did the Potency turn out when `O=Cc1cccc([N+](=O)[O-])c1` was run?
Answer: inactive

Question: `NS(=O)(=O)c1cc(C(=O)O)cc(N2CCCC2)c1Oc1ccccc1` was tested. Which Potency did it give?
Answer: inactive

Question: How did the Potency turn out when `CC1(C)C(O)C(C)(C)C1O` (stereo not given) was run?
Answer: inactive

Question: Which Potency does the source give for `Brc1c(NC2=NCCN2)ccc2nccnc12` here?
Answer: inactive

Question: For `O=C(O)CCCl`, which Potency is on record?
Answer: inactive

Question: For `CCn1nc(C(=O)O)c(=O)c2cc3c(cc21)OCO3`, which Potency is on record?
Answer: inactive

Question: `CC(C)(C)c1nnc(NS(=O)(=O)c2ccccc2)s1` was tested. Which Potency did it give?
Answer: inactive

Question: How did the Potency turn out when `O=C(O)COc1nn(Cc2ccccc2)c2ccccc12` was run?
Answer: inactive

Question: `CC(C)NCCCC1(C(N)=O)c2ccccc2-c2ccccc21` was tested. Which Potency did it give?
Answer: inactive

Question: With `CC(C)(C)NCCNC(C)(C)C` as the compound, how does the Potency read?
Answer: inactive

Question: `NC(=O)c1ccc(N)cc1` was tested. Which Potency did it give?
Answer: inactive

Question: With `CN(C)CCCNCCCN(C)C` as the compound, how does the Potency read?
Answer: inactive

Question: `CCOC(=O)c1ccc(C)cc1` was tested. Which Potency did it give?
Answer: inactive

Question: With `CCCCCCCCCCCCCCCCC` as the compound, how does the Potency read?
Answer: inactive

Question: With `CC(=O)CC(C)(C)C1CCCCC1` as the compound, how does the Potency read?
Answer: inactive
